Values joined by “and” are separate entries in the source; they are usually repeats but may differ in a detail not shown here. Equal values may be shown once. The whole screen tested about 5,500 compounds, of which about 2,000 (36%) were called active. Roughly 18% stayed inconclusive and do not appear here. Cut-off read from the data, not from the text of the source: active = normalized growth mostly below about 0.91 (no sharp cut-off); inconclusive = no clear call, values can overlap the other calls; inactive = mostly above about 0.92. This is one part of the list.
Test: chemical genetic growth profiling, strain panel (AID 1159580);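 note: tested at 20 µM; growth read once vehicle control cultures reached saturation at 30 °C; 1 = growth at the plate median or of vehicle wells; lower values mean less growth of the strain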
Conditions: S. cerevisiae deletion strains, growth OD

Measured: normalized growth

c1ccc2c(c1)[nH]c1cnccc12
inactive: locus YAL021C, strain ccr4, stronger effect = lower value 1.01 | locus YAL026C, strain drs2, stronger effect = lower value 1.01 | locus YAL030W, strain snc1, stronger effect = lower value 0.999 | locus YBL061C, strain skt5, stronger effect = lower value 0.991 | locus YBR009C, strain hhf1, stronger effect = lower value 1 | locus YBR021W, strain FUR4, stronger effect = lower value 1.05 | locus YBR023C, strain chs3, stronger effect = lower value 0.993 | locus YBR171W, strain sec66, stronger effect = lower value 0.99 | locus YBR229C, strain ROT2, stronger effect = lower value 1.01 | locus YBR231C, strain swc5, stronger effect = lower value 0.999 | locus YBR279W, strain paf1, stronger effect = lower value 1 | locus YCL011C, strain gbp2, stronger effect = lower value 0.998 | locus YCL016C, strain dcc1, stronger effect = lower value 0.999 | locus YCL029C, strain bik1, stronger effect = lower value 0.975 | locus YCL061C, strain MRC1, stronger effect = lower value 0.997 | locus YCL069W, strain vba3, stronger effect = lower value 1 | locus YCR088W, strain abp1, stronger effect = lower value 1 | locus YDL005C, strain med2, stronger effect = lower value 0.989 | locus YDL035C, strain GPR1, stronger effect = lower value 0.991 | locus YDL040C, strain nat1, stronger effect = lower value 0.995 | locus YDL074C, strain BRE1, stronger effect = lower value 0.977 | locus YDL101C, strain DUN1, stronger effect = lower value 0.986 | locus YDL134C, strain PPH21, stronger effect = lower value 1.08 | locus YDL185W, strain tfp1, stronger effect = lower value 0.954 | locus YDL192W, strain arf1, stronger effect = lower value 0.979 | locus YDR001C, strain nth1, stronger effect = lower value 1 | locus YDR069C, strain doa4, stronger effect = lower value 0.977 | locus YDR101C, strain arx1, stronger effect = lower value 0.961 | locus YDR137W, strain rgp1, stronger effect = lower value 0.958 | locus YDR159W, strain sac3, stronger effect = lower value 1.01 | locus YDR162C, strain NBP2, stronger effect = lower value 1.01 | locus YDR195W, strain ref2 0.995 | locus YDR297W, strain sur2, stronger effect = lower value 0.999 | locus YDR318W, strain mcm21, stronger effect = lower value 1.01 | locus YDR334W, strain swr1, stronger effect = lower value 0.998 | locus YDR335W, strain msn5, stronger effect = lower value 0.999 | locus YDR388W, stronger effect = lower value 0.996 | locus YDR392W, strain spt3, stronger effect = lower value 0.967 | locus YDR502C, strain sam2, stronger effect = lower value 0.994 | locus YEL003W, strain gim4, stronger effect = lower value 1 | locus YEL037C, strain rad23, stronger effect = lower value 1.03 | locus YEL061C, strain CIN8 (second series), stronger effect = lower value 1.01 | locus YEL061C, strain CIN8, stronger effect = lower value 0.99 | locus YER015W, strain faa2, stronger effect = lower value 0.982 | locus YER016W, strain bim1, stronger effect = lower value 0.992 | locus YER110C, stronger effect = lower value 0.964 | locus YER111C, strain swi4, stronger effect = lower value 0.984 | locus YER155C, strain BEM2 (second series), stronger effect = lower value 0.965 | locus YER155C, strain BEM2, stronger effect = lower value 1 | locus YER167W, strain BCK2, stronger effect = lower value 1.02 | locus YFR010W, strain ubp6, stronger effect = lower value 1 | locus YGL078C, strain dbp3, stronger effect = lower value 0.981 | locus YGL086W, strain mad1, stronger effect = lower value 0.948 | locus YGL167C, strain pmr1, stronger effect = lower value 0.998 | locus YGL173C, strain kem1, stronger effect = lower value 0.997 | locus YGL227W, strain vid30, stronger effect = lower value 0.999 | locus YGL240W, strain doc1, stronger effect = lower value 0.991 | locus YGL248W, strain PDE1, stronger effect = lower value 1.01 | locus YGL253W, strain hxk2, stronger effect = lower value 1.01 | locus YGR135W, strain pre9, stronger effect = lower value 1 | locus YGR229C, strain SMI1, stronger effect = lower value 1.02 | locus YGR252W, strain gcn5, stronger effect = lower value 1.19 | locus YHR013C, strain ard1, stronger effect = lower value 1.02 | locus YHR027C, strain rpn1, stronger effect = lower value 0.993 | locus YHR030C, strain SLT2, stronger effect = lower value 1 and 1.03 | locus YHR079C, strain IRE1 (second series), stronger effect = lower value 0.984 | locus YHR079C, strain IRE1, stronger effect = lower value 1.03 | locus YHR094C, strain hxt1, stronger effect = lower value 0.994 | locus YHR129C, strain ARP1, stronger effect = lower value 1 | locus YHR142W, strain chs7, stronger effect = lower value 1.01 | locus YHR200W, strain rpn10, stronger effect = lower value 0.98 | locus YIL066C, strain RNR3, stronger effect = lower value 1.01 | locus YIL073C, strain SPO22, stronger effect = lower value 0.995 | locus YIL125W, strain kgd1, stronger effect = lower value 0.992 | locus YIR030C, strain dcg1, stronger effect = lower value 0.991 | locus YJL092W, strain hpr5, stronger effect = lower value 0.995 | locus YJL095W, strain BCK1 (second series), stronger effect = lower value 0.999 | locus YJL095W, strain BCK1, stronger effect = lower value 1 and 1.01 | locus YJL115W, strain asf1, stronger effect = lower value 0.996 | locus YJL129C, strain trk1, stronger effect = lower value 1.01 | locus YJL134W, strain LCB3, stronger effect = lower value 1 | locus YJL154C, strain vps35, stronger effect = lower value 1 | locus YJL164C, strain tpk1, stronger effect = lower value 1.01 | locus YJL166W, strain qcr8, stronger effect = lower value 1 | locus YJL168C, strain set2, stronger effect = lower value 0.979 | locus YJL187C, strain SWE1 (second series), stronger effect = lower value 0.986 | locus YJL187C, strain SWE1, stronger effect = lower value 0.995 | locus YJR043C, strain POL32, stronger effect = lower value 1.04
